These results are taken from ChEMBL document CHEMBL4513146, “CO-ADD screening of Karazin Kharkiv National University (Ukraine) compounds”.

The structures appear in SMILES notation. Potency and affinity values are given separately.

The experiment deals with Cryptococcus neoformans. Particulars: Concentration 32 ug.mL-1; ASSAY_TEST Inhibition of Fungal Growth; detection method Resazurin; Absorption (OD600-OD570); plate type 384well; NBS; CORNING #3640. In general terms: The colour change of resazurin is a common sign of viable cells or microbes.
The Inhibition is the relative decrease from the control value, in per cent. In the case of `COc1cccc(Oc2nccn3c(=O)n(CC(=O)Nc4ccc5c(c4)OCCO5)nc23)c1`, the Inhibition is recorded as -9.22%.
In the case of `CCc1nnc2c(SCC(=O)Nc3cccc(OC)c3)nc3ccccc3n12`, the Inhibition was -8.02%.
For `CCCCOc1ccc(-c2cc3c4nnc(SCC(=O)Nc5ccc(OC)cc5)n4ccn3n2)cc1`, the Inhibition is -13.28%.
In the case of `O=S(=O)(c1ccc2nncn2c1)N(Cc1cc(F)cc(F)c1)c1ccc2c(c1)OCO2` it was -7.84%; in that of `O=C(Cn1nc2ccc(SCc3ccc(Cl)cc3)nn2c1=O)Nc1ccc2c(c1)CCC2`, -25.38%.
In the case of `CCOc1ccc(-n2ccn3c(SC(C)C(=O)Nc4ccc(OC)cc4)nnc3c2=O)cc1` (stereo not given), the Inhibition is on record as -11.44%.
In the case of `Cc1cc2nn(CC(=O)Nc3ccc(F)cc3Cl)c(=O)n2c(Nc2ccc(F)cc2)n1`, the Inhibition was -3.99%.
`CCc1ccccc1NC(=O)Cn1nc2c(Sc3ccc(C)cc3C)nccn2c1=O`: the Inhibition was -23.87%.
The value for `Cc1cc(C)c(NC(=O)Cn2nc3n(C)c(=O)c4c(c(-c5ccccc5)cn4C)n3c2=O)c(C)c1` was -1.33%; that for `Cc1ccc(C)c(CN(c2ccc(F)c(F)c2)S(=O)(=O)c2cccn3cnnc23)c1` was -7.27%.
As for `CC(C)c1nnc2c(=O)n(CC(=O)Nc3ccccc3)c3ccccc3n12`, the Inhibition is given as -25.44%.
In the case of `COc1ccc(-c2cc3c4nn(CC(=O)Nc5ccc(OC)c(Cl)c5)c(=O)n4ccn3n2)cc1` it was -18.43%.
Take `O=C(Cn1nc2ccc(Sc3cccc(F)c3)nn2c1=O)NCc1ccc(C(F)(F)F)cc1`: the Inhibition is reported as -8.13%.
In the case of `CC(C)Cn1c(=O)c2sccc2n2c(=O)n(Cc3ccccc3Cl)nc12`, the Inhibition is on record as -28.89%.
The value for `Cc1ccc(NC(=O)Cn2nc3c4cc(-c5ccc(Cl)cc5)nn4ccn3c2=O)cc1F` was -19.64%.
In the case of `CCc1nnc2c(SCC(=O)Nc3c(C)cc(C)cc3C)nc3ccccc3n12`, the Inhibition is -17.04%.
The value for `C=Cc1ccc(CN(c2ccc(Cl)cc2)S(=O)(=O)c2cccn3c(C)nnc23)cc1` was -8.75%; that for `O=C(Cn1nc2nc(Nc3ccc(F)cc3)ccn2c1=O)N1CCCC1` was -8.71%.
Consider `COc1ccccc1N1CCN(C(=O)Cn2nc3ccc(-c4ccccc4)nn3c2=O)CC1`, for which the Inhibition is -5.13%.
In the case of `COc1ccc(NC(=O)Cn2nc3ccc(-c4ccc(Cl)cc4)nn3c2=O)cc1OC` it was -11.98%.
As to `CC(C)CCn1c(=O)c2sccc2n2c(=O)n(CC(=O)NC(C)C)nc12`, the Inhibition was -18.15%.
In the case of `Cc1ccccc1CN(c1ccc(Cl)cc1)S(=O)(=O)c1cccn2c(C)nnc12` it was -9.98%; in that of `CC(C)c1ccc(NC(=O)Cn2nc3c(N4CCCC4)nccn3c2=O)cc1`, -12.68%.
The value for `Cc1ccc(-c2ccc3nn(Cc4nc(-c5ccc(OC(F)(F)F)cc5)no4)c(=O)n3n2)cc1` was -8.92%; that for `COc1cccc(Oc2nccn3c(=O)n(CC(=O)Nc4ccccc4C(F)(F)F)nc23)c1` was -10.15%.
The value for `Cc1ccc(N(Cc2ccc(F)cc2)S(=O)(=O)c2ccc3nnc(C)n3c2)cc1` was -13.44%; that for `CCOC(=O)C1CCCN(C(=O)Cn2nc3n(CC(C)C)c(=O)c4sccc4n3c2=O)C1` (stereo not given) was -14.07%; that for `CCOC(=O)c1ccccc1NC(=O)Cn1nc2c(Oc3cccc(OC)c3)nccn2c1=O` was -5.16%.
Turning to `Cc1nnc2ccc(S(=O)(=O)N(Cc3ccccc3F)c3ccc(F)cc3)cn12`, the Inhibition was -9.05%.
The value for `CCOc1ccc(NC(=O)Cn2nc3c4cc(-c5ccc(C)c(C)c5)nn4ccn3c2=O)cc1` was -13.03%.
The value for `Cc1nnc2c(SCC(=O)Nc3ccc(C#N)cc3)nc3ccccc3n12` was -16.12%; that for `CC(C)c1ccc(Oc2nc3ccccc3n3c(=O)n(CC(=O)Nc4ccc5c(c4)OCO5)nc23)cc1` was -13.49%; that for `Cc1nnc2c(=O)n(CC(=O)Nc3ccccc3F)c3ccccc3n12` was -6.39%.
In the case of `CCOC(=O)c1ccccc1NC(=O)Cn1nc2c3cc(-c4ccc(Cl)cc4)nn3ccn2c1=O` it was -20.88%; in that of `O=c1c2nn(Cc3c(F)cccc3Cl)c(=O)n2ccn1-c1ccccc1`, -4.81%.
With `CCCCn1c(=O)c2sccc2n2c(=O)n(CC(=O)N3CCC(Cc4ccccc4)CC3)nc12`, the Inhibition was -0.28%.
The value for `COc1cccc(-n2ccn3c(SCC(=O)c4c(C)[nH]c5ccccc45)nnc3c2=O)c1` was -9.48%; that for `COc1ccc(CCn2c(=O)c3sccc3n3c(=O)n(CC(=O)c4ccccc4)nc23)cc1OC` was -38.41%.
In the case of `Cc1cc(C)cc(Nc2nc(C)cc3nn(CC(=O)Nc4ccc(F)cc4F)c(=O)n23)c1` it was -6.19%; in that of `COc1ccc(-c2cc3c4nnc(SCC(=O)Nc5ccc(C)cc5Cl)n4ccn3n2)cc1`, -30.51%.
